# In PubChem BioAssay (NCATS):
# The source made the active and inactive calls. Calls follow the shape of the dose curve; as a rule, active = well fitted curve in the direction sought with a large enough effect; inconclusive = small, poorly fitted or top-dose-only effect, or another doubt; inactive = no such curve, though single readings can be large or run the other way.
# Experiment: Cellular Toxicity (caspase-3) MRC-5 (AID 659);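 also: cells exposed to compound for 16 h at 37 °C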
# Settings: MRC-5 cells, luminescence, normalized: DMSO 0%, 10 µM staurosporine 100%; series mostly up to 91.7 µM
# From the text: NIH Chemical Genomics Center [NCGC]
# NIH Molecular Libraries Screening Centers Network [MLSCN]
# National Institutes of Environmental Health Sciences [NIEHS]
# National Toxicology Program [NTP]
# We have developed a 1536-well cell-based assay for quantitative high throughput screening (qHTS) against a number of cell lines to determine in vitro caspase 3/7 activity of small molecules. This particular assay uses the MRC-5 cell line which is derived from human normal lung fibroblasts.
# NCGC Assay Protocol Summary:
# The Caspase-Glo 3/7 assay (Promega) is a homogeneous method to measure caspase-3 and caspase-7 activities in cultured cells. The quantitation of caspase 3/7 activity is based on the cleavage of a peptide-aminoluciferin substrate. After caspase cleaves the substrate the free aminoluciferin is liberated and serves as the substrate of luciferase, which generates the light. The luminescent signal is proportional to amount of caspase 3/7 activity present.
# Using the Caspase-Glo 3/7 assay, the amount of caspase 3/7 activity was measured in the MRC-5 line with complete culture medium following compound treatment for 16 hours. The assay was performed in opaque white 1536-well plates. In the screen, tamoxifen and staurosporine were used as positive controls. Library compounds were measured for their ability to cause the activation of caspase 3/7 in the cell line, as reflected by an increase in luminescence signal, in a concentration-dependent manner. Data were normalized to the controls for basal activity (DMSO only) and 100% stimulation (10 uM staurosporine). AC50 values were determined from concentration-response data modeled with the standard Hill equation.
# qHTS protocol for caspase 3/7 assay in MRC-5 cells
# [Step] [Parameter] [Value] [Description]
# 1. Reagent; 5 uL; 1500 MRC-5 cells/well
# 2. Time; 5 hr; 37 °C incubation
# 4. Controls; 23 nL; Tamoxifen 0.23 uM to 100 uM & staurosporine 1.4 pM to 100 uM
# 5. Time; 16 hr; 37 °C incubation
# 6. Reagent; 5 uL; Caspase-Glo 3/7 reagent
# 7. Time; 1 hr; Room Temperature
# 8. Detection; Luminescence; Viewlux plate reader
# Keywords: caspase 3/7, apoptosis, MRC-5 cell line, luminescence, NTPHTS, NTPHTS_NCGC, NIEHS, EPA, DSSTox, MLSMR, MLSCN, NIH Roadmap, qHTS, NCGC
row,Structure (SMILES),outcome
1,Nc1cccc2c(N)cccc12,inactive
2,CC(C)C(C)(C)C(C)(C)C(C)(C)S,inactive
3,Oc1ccccc1,inactive
4,Nc1c2ccccc2nc2ccccc12,inactive
5,Cc1cc(C(C)(C)C)c(O)c(C(C)(C)C)c1,inactive
6,CC(C)(C)c1ccc(O)c(O)c1,inactive
7,CCCC(=O)c1cc(O)c(O)cc1O,inactive
8,O=C(Oc1ccccc1)c1ccccc1O,inactive
9,O=C(NO)c1ccccc1,inactive
10,CCCCC(CC)COC(=O)c1ccccc1C(=O)O (stereo not given),inactive
11,OCc1c[nH]c2ccccc12,inactive
12,C1=CC2C3C=CC(C3)C2C1 (stereo not given),inactive
13,COc1cc(C=O)ccc1O,inactive
14,CC(C)(c1ccc(O)cc1)c1ccc(O)cc1,inactive
15,Nc1ccc(O)cc1,inactive
16,O=C(c1ccccc1)c1ccccc1,inactive
17,c1ccc2occc2c1,inactive
18,Cc1ccc(O)cc1,inactive
19,Brc1ccccc1-c1ccccc1,inactive
20,CC(=O)OC/C=C(C)/C=C/C=C(C)/C=C/C1=C(C)CCCC1(C)C,inactive
